PubChem BioAssay (NCI)
“And” between values parts separate entries of the source, which are not always exact repeats. Equal entries are not always repeated. This is part of a sample that, as a whole, favours compounds with a hit. Of some 83,000 tested, about 20% had one in any assay.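 Testing used 96-well plates and a 48-hour single-concentration exposure. Example: -40 means 40% of the starting cells died.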 Values without a mark were called inactive. The source made the active and inactive calls. How the source made its calls: active means growth percent below 10; inactive means the rest.

Key:
Assay in all cases: NCI-60 one-dose screen, 48 h (100 = growth as untreated, 0 = no growth, -100 = all killed)
Details in all cases: 10 µM unless noted
NCI-H23 lung = system: NCI-H23 lung
NCI-H226 lung = system: NCI-H226 lung
NCI-H322M lung = system: NCI-H322M lung
HOP-62 NSCLC = system: HOP-62 NSCLC
NCI-H460 lung = system: NCI-H460 lung
HOP-92 NSCLC = system: HOP-92 NSCLC
NCI-H522 lung = system: NCI-H522 lung
A549/ATCC NSCLC = system: A549/ATCC NSCLC
786-0 renal = system: 786-0 renal
COLO 205 colon = system: COLO 205 colon
DU-145 prostate = system: DU-145 prostate
K-562 leukemia = system: K-562 leukemia
MALME-3M melanoma = system: MALME-3M melanoma
MDA-MB-231 breast = system: MDA-MB-231 breast
RXF 393 renal = system: RXF 393 renal
SF-268 CNS = system: SF-268 CNS
SF-295 CNS = system: SF-295 CNS
SF-539 CNS = system: SF-539 CNS
UACC-257 melanoma = system: UACC-257 melanoma
M14 melanoma = system: M14 melanoma

SMILES | growth (NCI-H23 lung) | growth (NCI-H226 lung) | growth (NCI-H322M lung) | growth (HOP-62 NSCLC) | growth (NCI-H460 lung) | growth (HOP-92 NSCLC) | growth (NCI-H522 lung) | growth (A549/ATCC NSCLC) | growth (786-0 renal) | growth (COLO 205 colon) | growth (DU-145 prostate) | growth (K-562 leukemia) | growth (MALME-3M melanoma) | growth (MDA-MB-231 breast) | growth (RXF 393 renal) | growth (SF-268 CNS) | growth (SF-295 CNS) | growth (SF-539 CNS) | growth (UACC-257 melanoma) | growth (M14 melanoma)
CCc1ccc(SC2c3cc(OC)ccc3Oc3nc(N)c(C#N)c(N)c32)cc1 (stereo not given) | -5.83% (active) | -6.69% (active) | -48% (active) | 1.33% (active) | 3.96% (active) | -38.5% (active) | -8.76% (active) | -41.2% (active) | -54.6% (active) | -68.9% (active) | 3.29% (active) | 0.578% (active) | -55.2% (active) | -41.4% (active) | -61.8% (active) | -4.75% (active) | -58.8% (active) | -62.1% (active) | -9.43% (active) | -14.1% (active)
COc1ccc2[nH]cc(-c3cc4nc(-c5cn(C)c6ncccc56)cc(N)n4n3)c2c1 | 13.9% | 92.6% | 37.1% | 19.8% | -58.3% (active) | -45.7% (active) | -58.7% (active) | -25.9% (active) | -90.3% (active) | -49.9% (active) | 9.07% (active) | -31.7% (active) | -60.6% (active) | -58.4% (active) | -62.3% (active) | 32.8% | -71.4% (active) | -93.6% (active) | 72.7% | -49.5% (active)
CCCn1c(NC(=O)c2cccc(C(N)=O)c2)nc2cc(CN3CCCCC3)ccc21 | 88.1% | 101% | 92% | 95.8% | 101% | 84.8% | 83.1% | 95.7% | 9.97% (active) | 88.7% | 103% | 72.3% | 98% | 142% | 64.5% | 111% | 107% | 107% | 113% | 13.8%
ClC(Cn1ncc2c(Nc3cccc(Br)c3)nc(SCCN3CCOCC3)nc21)c1ccc(Br)cc1 (stereo not given) | -20.2% (active) | 32.2% | 47.5% | -12.9% (active) | 27.6% | -18.9% (active) | 13.9% | 15.7% | -66.5% (active) | -79.2% (active) | 28.6% | -37.7% (active) | -38% (active) | -51.8% (active) | -62.2% (active) | 44.7% | -71.3% (active) | -79.1% (active) | -42.8% (active) | -19.5% (active)
CCOC(=O)c1ccc(NC(=S)NC(=O)c2ccc(NC(=O)C(C)C)cc2OC)cc1 | 15.9% | 22.3% | 74.9% | 53.9% | 44.5% | 33.6% | 30.9% | 80.2% | 85.2% | 37.5% | 78.2% | 10.7% | 3.16% (active) | 47.2% | 74.2% | 68.1% | 36.8% | 79.6% | 42% | 34.1%
N#Cc1c(-c2ccc(F)cc2)nc(SCc2ccc(F)cc2)nc1N1CCNCC1 | -61.3% (active) | 76.9% | 36.1% | -65.4% (active) | -85.1% (active) | -64.9% (active) | -70.4% (active) | -74.8% (active) | -79.1% (active) | -68.8% (active) | -3.44% (active) | 0.722% (active) | -97.8% (active) | -93.6% (active) | -64.7% (active) | 41.5% | -79.9% (active) | -98.9% (active) | -90.7% (active) | -88.4% (active)
CC1=C(C(=O)OC(C)C)C(c2ccc(O)cc2)NC(=O)N1 (stereo not given) | 101% | 105% | 106% | 99.4% | 117% | 105% | 81.3% | 101% | 99.5% | 114% | 111% | 98.5% | 102% | 101% | 104% | 115% | 105% | 101% | 96.5% | 99.8%
COc1ccc(NC(=O)CSc2nnc(-c3ccc(-c4nc5ccc(Cl)cc5[nH]4)cc3)o2)cc1 | -15.7% (active) | -18.8% (active) | 35% | -25.4% (active) | -17.2% (active) | 4.79% (active) | 6.93% (active) | 1.75% (active) | -64.4% (active) | 69.4% | 8.29% (active) | 13.3% | 0.449% (active) | -30.2% (active) | -37% (active) | 45.4% | 43.8% | -91.1% (active) | 29% | 13.5%
C#CCN(C)CCCOc1ccc(N(C)C(=O)c2cc(C(C)C)c(O)cc2O)cc1Cl | 12.3% | 13.7% | 34.8% | 34.6% | -13.3% (active) | -23.9% (active) | 12.6% | 15.9% | 33.5% | 7.34% (active) | 24.3% | 3.57% (active) | -27.8% (active) | -15.8% (active) | 22.3% | 41.4% | 6.57% (active) | 17.3% | 9.35% (active) | 0.868% (active)
N/C(=N\c1nc2ccc([N+](=O)[O-])cc2s1)NC(=O)Nc1ccccc1Cl | 44.6% | 23.7% | 61.7% | 51.3% | 11.3% | 17.2% | 5.69% (active) | 9.92% (active) | -32% (active) | 49.3% | 45.5% | 13% | -17.1% (active) | 15% | 25% | 56.1% | 58.5% | 11.1% | 89.6% | 62.8%
CC(=O)Nc1cccc(-n2c(COc3ccc(Br)cc3)nc3ccccc32)c1 | 94% and 107% | 76.2% and 107% | 103% and 104% | 119% and 114% | 105% and 107% | 90% and 108% | 97.1% and 108% | 115% and 108% | 115% and 103% | 108% and 124% | 106% and 89.7% | 91.4% and 106% | 96.3% and 98.8% | 80% and 102% | 82.4% and 106% | 91% and 103% | 89.6% and 103% | 87.4% and 106% | 130% and 107% | 109% and 108%
N#C/C(=C/c1ccc(Cl)cc1)c1nnc(NC(=O)c2ccc(-n3c(=O)[nH]c4ccccc4c3=O)cc2)s1 | 28.6% | 2.1% (active) | 59.5% | 26.6% | 10.1% | 39.3% | 46.4% | 69.8% | 48.1% | 68.1% | 85.1% | 99% | 68.2% | -5.08% (active) | 20.1% | 73.2% | 96.3% | 24.1% | 102% | 78.8%
CC(=O)c1ccc2c(N)c(C(=O)Nc3ccc(C(F)(F)F)cc3)sc2n1 | 41.7% | 59.1% | 83.2% | 58.6% | 72.8% | 67.1% | 59.8% | 78.5% | 78.1% | 83.4% | 82.2% | 20% | 26.4% | 68.3% | 85.8% | 85.2% | 38.1% | 71.1% | 59.5% | 58.3%
